# Results filed as inconclusive are left out. Activity calls are given as the source filed them. The call rests on the fitted dose curve; in most records, active means well fitted activation curve with a large enough effect; inconclusive means small, poorly fitted or top-dose-only effect; inactive means flat fitted curve, though single readings scatter.
# Assay: qHTS assay for environmental chemicals that activate the Aryl hydrocarbon Receptor (AhR) signaling pathway (AID 651777); further: % of control where 0% means no effect; nearly all actives have a fitted effect of over 15% in size
# Conditions: 1A2-DRE human hepatoma cells, luciferase, 24 h; activation: stronger effect = higher value
# Outline: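 Human hepatoma 1A2-DRE cells, stably carrying a dioxin response element and CYP1A2 promoter driving luciferase, were exposed to compounds for 24 hr at 37 C and 5% CO2. Luciferase signal was then read after 30 min One-Glo at room temperature.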
row,Compound,activation
1,CC(C)CCCCCCCCCCCCCCC(=O)O,-2.9% (inactive)
2,C=CCOc1nc(OCC=C)nc(OCC=C)n1,5.16% (inactive)
3,CCCCCCCCCCCC(=O)OC,1.82% (inactive)
4,CCOC(=O)c1ccccc1C,-0.718% (inactive)
5,CCCC/C=C\CCCCCCCCCC=O,1.27% (inactive)
6,CCCCCCCCCCCCN,-1.22% (inactive)
7,CCC(O)OCCCOC (configuration not stated),0.32% (inactive)
8,C=CCCCCCCCCCC,-1.31% (inactive)
9,Oc1ccc(C(c2ccc(O)cc2)C(Cl)(Cl)Cl)cc1,10% (inactive)
10,CC1=CC(=O)CC(C)(C)C1,0.188% (inactive)
11,CCCCCCCC/C=C\CCCCCCCCO,0.617% (inactive)
12,CCCCCCCC[Si](OCC)(OCC)OCC,0.203% (inactive)
13,CCCCCCCCCCCCCCCO,2.17% (inactive)
14,O=S(=O)(O)c1cc(S(=O)(=O)O)c2c(N=Nc3ccccc3)c(O)ccc2c1,0.18% (inactive)
15,Cc1ccc(C(C)(C)C)c(O)c1,1.48% (inactive)
16,CC(COc1ccc(C(C)(C)C)cc1)OS(=O)OCCCl (configuration not stated),12.5% (inactive)
17,CCOC(=O)C(C)Oc1ccc(Oc2nc3ccc(Cl)cc3o2)cc1 (configuration not stated),0.871% (inactive)
18,CCOC(=O)NCCOc1ccc(Oc2ccccc2)cc1,5.93% (inactive)
19,O=C(O)CCCCCCC(=O)O,-0.962% (inactive)
20,CC(C)CCCCOC(=O)c1ccccc1C(=O)OCCCCC(C)C,0.811% (inactive)
21,COC(OC)(C(=O)c1ccccc1)c1ccccc1,1.33% (inactive)
22,COCCOCCOCCOC,-0.0635% (inactive)
